Results filed as inconclusive are left out. Active and inactive are the calls of the source. The call rests on the fitted dose curve; in most records, active means well fitted inhibition curve with a large enough effect; inconclusive means small, poorly fitted or top-dose-only effect; inactive means flat fitted curve, though single readings scatter.

This assay has as its system CRL-7250. The experiment in a line: qHTS assay to identify novel small-molecules to repurpose for Merkel cell carcinoma treatment (AID 1296009). Further: nearly all actives have a fitted effect of over 60% in size. Conditions: MCC and control cell lines, CellTiter-Glo viability, 72 h; at 44.8 µM (top of the series) unless noted. An outline of the steps:
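72 hr, 37 degree celsius; NPC 8-pt / MIPE 11-pt dose response; compound pinned in DMSO; CellTiter-Glo, 10 min RT, luminescence; normalized to no-cell and DMSO controls.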
For orientation: Quantitative high-throughput screening tests each substance at several concentrations.
As to `CN1CCCCC1CCN1c2ccccc2Sc2ccc(S(C)=O)cc21` (stereo not drawn), the outcome was inactive.
`NC(N)=NCCC[C@H](N)C(=O)O`: the outcome was “inactive [at 4.96 µM]”.
The same measure for `CC1(C)[C@@H]2CC[C@@]1(C)C(=O)C2`: “inactive”; for `O=C(O)COC(=O)Cc1ccccc1Nc1c(Cl)cccc1Cl`: “inactive”; for `CCCCCC(N)=O`: “inactive”.
The entry for `CN(C)CCOc1ccccc1Cc1ccccc1` is “inactive”.
The entry for `CCOC(=O)c1ccc(OC(=O)CCCCCN=C(N)N)cc1` is “inactive”.
Consider `COc1cc([C@H]2Oc3cc([C@H]4Oc5cc(O)cc(O)c5C(=O)[C@@H]4O)ccc3O[C@@H]2CO)ccc1O`, for which the call was inactive.
The same measure for `O=C(/C=C/c1ccccc1)NCCO`: “inactive”; for `CCCC(=O)OC[C@@H](OC(=O)CCC)[C@@H](OC(=O)CCC)[C@H](Cn1c2nc(=O)[nH]c(=O)c-2nc2cc(C)c(C)cc21)OC(=O)CCC`: “inactive”; for `NC(N)=NC(=O)c1nc(Cl)c(N)nc1N`: “inactive”.
The entry for `CCCCNc1cc(C(=O)O)cc(S(N)(=O)=O)c1Oc1ccccc1` is “inactive”; for `CCn1cc(C(=O)O)c(=O)c2cc(F)c(N3CCN(C)CC3)cc21` it is “inactive [at 17.4 µM]”; for `O=C1[C@H]2CCCC[C@H]2C(=O)N1CCCCN1CCN(c2nsc3ccccc23)CC1` it is “inactive”.
The same measure for `C=C1c2cccc(O)c2C(O)=C2C(=O)[C@]3(O)C(O)=C(C(N)=O)C(=O)[C@@H](N(C)C)[C@@H]3[C@@H](O)[C@H]12`: “inactive”.
For `CC1(C)OC[C@@H](COC(=O)CCc2ccc(OC[C@@H](O)CNCCNC(=O)N3CCOCC3)cc2)O1`, the molecule was classed as inactive.
The entry for `O=C(c1ccc(F)cc1)C1CCN(CCn2c(=O)[nH]c3ccccc3c2=O)CC1` is “inactive”.
The same measure for `COc1ccc2c(c1)c(CC(=O)O)c(C)n2C(=O)c1ccc(Cl)cc1`: “inactive”.

For the origin of these results see PubChem BioAssay (NCATS).
